KB-V1 MDR tox – qHTS assay for MDR1-selective chemotherapeutics: Primary screen using the drug-selected MDR subline cells KB-V1; hit rate 3.4% among 400,000; Potency, µM (doses to about 46.1 µM), hits mostly cytotoxic; KB-V1 MDR cells viability, CellTiter-Glo, 72 h; note: nearly all actives have a fitted effect of over 60% in size
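Potencies derive from concentration-effect curves fitted to normalized luminescence (CellTiter-Glo) of KB-V1 cells treated for 72 h at 37 degrees C in phenol-red-free DMEM containing 10% FBS.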
MCF10A rerep – A quantitative high throughput screen for small molecules that induce DNA re-replication in MCF 10a normal breast cells. Potency, µM (doses to about 46.1 µM), actives largely listed as activators. hit rate 2.9% among 350,000. MCF 10A DNA re-replication, Hoechst nuclear intensity, 48 h. AID 624296, 2012; note: nearly all actives have a fitted effect of over 50% in size
IL1B secr inh – qHTS for Inhibitors of Inflammasome Signaling: IL-1-beta AlphaLISA Primary Screen. hit rate 4.7% among 360,000. activity change, % at 57.5 µM. THP-1 LPS/ATP IL-1B secretion, AlphaLISA, 16 h; hits give low values; in the data active = activity change below about -50%; inconclusive = mostly about -30% to -49%
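THP-1 cells pretreated 1 hr with compounds (up to 57.5 uM final), then stimulated with LPS (250 ng/mL final) plus ATP (1.25 mM final); secreted IL-1B measured by AlphaLISA after 16 hr, decreased signal indicating inhibition.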
KB-3-1 cytotox – qHTS assay for MDR1-selective chemotherapeutics: Primary screen using the parental adenocarcinoma cell KB-3-1 | KB-3-1 viability, CellTiter-Glo ATP luminescence, 72 h | hit rate 1.4% among 400,000 | Potency, µM (titrated, usually from 46.1 µM), hits mostly cytotoxic | AID 1347075, 2019; note: nearly all actives have a fitted effect of over 60% in size
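72 h, 37 °C compound treatment of KB-3-1 parental cells; CellTiter-Glo added, 10 min, luminescence read. Data corrected against DMSO-only plates and normalized before curve fitting.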
SW480 rereplic – A quantitative high throughput screen for small molecules that induce DNA re-replication in SW480 colon adenocarcinoma cells; SW480 DNA re-replication, Hoechst DNA content imaging, 48 h; AID 624297, 2012; Potency, µM (highest dose often 46.1 µM), most hits filed as activators; hit rate 1.8% among 340,000; note: nearly all actives have a fitted effect of over 55% in size
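Image-based read-out: total Hoechst fluorescence of nuclei (405 nm excitation, 500-530 nm emission), with hits raising the fraction of high-intensity nuclei. SW480 colon cells incubated 48 hr with compounds at 37 C.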
Large screens that a line does not name were inactive; ! = not active in a repeat. Sampled rows, rich in hits. Any-hit rate of the full collection: about 9.9%. Unless noted, calls come from the whole dose curve; as a rule, active = well fitted curve in the direction sought with a large enough effect; inconclusive = small, poorly fitted or top-dose-only effect, or another doubt; inactive = no such curve, though single readings can be large; an effect the other way counts as inactive or inconclusive.

CC(=O)Nc1ccc(NC(=O)COc2cc(O)c3c(c2)OC(C)(C)CC3=O)cc1	none
Cc1nc(-c2ccncc2)sc1C(=O)Nc1ccc(Cl)cc1	none
COc1ccccc1-c1cc(C(F)(F)F)nc(S(=O)(=O)CCCC(=O)N2CCCCC2C)n1 (stereo not given)	MCF10A rerep 3.98µM, IL1B secr inh -97.1, KB-3-1 cytotox inconclusive, SW480 rereplic inconclusive
CCOC(=O)c1cnc2ccc(OCC)cc2c1N1CCN(c2ccccc2OC)CC1	KB-V1 MDR tox inconclusive, MCF10A rerep 18.4µM, IL1B secr inh -55.1, KB-3-1 cytotox inconclusive
COc1ccc(C2CC(c3ccccc3C(F)(F)F)=NN2c2ccc(S(N)(=O)=O)cc2)cc1 (stereo not given)	KB-V1 MDR tox inconclusive, MCF10A rerep 1.84µM, KB-3-1 cytotox inconclusive, SW480 rereplic 0.731µM
COc1cccc(N2CCN(C(=O)c3ccc(CS(=O)Cc4ccc(Cl)cc4)o3)CC2)c1 (stereo not given)	KB-V1 MDR tox 16µM
COc1ccc2c(c1)CC/C(=C\Nc1ccc3c(c1)OCO3)C2=O	IL1B secr inh -87.1
CCOC(=O)c1cc2c(C)n(-c3ccc(C)cc3)c(C)c2ccc1=O	KB-V1 MDR tox 5.8µM, IL1B secr inh -66, KB-3-1 cytotox 21µM, SW480 rereplic inconclusive
Cc1cc(C)cc(N(C(=O)CNC(=O)c2cccs2)C(C(=O)NC2CCCC2)c2cccnc2)c1 (stereo not given)	MCF10A rerep 21µM
CCCc1nnc(NC(=O)CSc2nc3ccccc3[nH]2)s1	IL1B secr inh -109, SW480 rereplic inconclusive
O=C(/C=C/c1ccco1)c1ccccc1O	none
CN1CCN(S(=O)(=O)c2ccc(N(C)Cc3c(F)cccc3Cl)nc2)CC1	MCF10A rerep inconclusive
O=C(CN1CCN(C2CCCCC2)C(=O)C1=O)Nc1ccc(Cl)cc1	none (no result: MCF10A rerep, IL1B secr inh, SW480 rereplic)
COc1ccc(CCNC(=O)CCCn2c(=O)c3ccccc3n(Cc3cccc(Cl)c3)c2=O)cc1OC	none (no result: MCF10A rerep, IL1B secr inh, SW480 rereplic)
CCC(=O)c1ccc(OCc2ccc(C(=O)c3ccccc3)cc2)cc1	KB-V1 MDR tox 10µM, IL1B secr inh -136, KB-3-1 cytotox inconclusive
O=C(N/N=C/c1ccco1)c1cc(-c2cccc(Br)c2)nc2ccccc12	KB-V1 MDR tox inconclusive, MCF10A rerep inconclusive, KB-3-1 cytotox inconclusive
Cc1ccc(C)c2c1c1ccccc1n2C	none (no result: IL1B secr inh)
CC(=O)NC1C(=O)N(C)c2ccc(Br)cc21 (stereo not given)	none
Cc1nc2ccccn2c1C(=O)N/N=C/c1cc(C)n(-c2ccc(Cl)cc2)c1C	none
CC(NC(=O)c1cc2cc(Br)ccc2oc1=N)c1ccccc1 (stereo not given)	MCF10A rerep inconclusive, IL1B secr inh -51 (no result: KB-V1 MDR tox, KB-3-1 cytotox)
O=C(Cn1cc(S(=O)(=O)Cc2ccc(F)cc2)c2ccccc21)NCc1ccccc1	none (no result: MCF10A rerep, IL1B secr inh, SW480 rereplic)
CCCCCCC(O)(c1ccccc1)C(CN1CCOCC1)c1ccccc1 (stereo not given)	KB-V1 MDR tox inconclusive, MCF10A rerep inconclusive, KB-3-1 cytotox inconclusive
COc1cccc2c(SCC(=O)N/N=C/c3ccc(O)c(O)c3)cc(C)nc12	IL1B secr inh -63.8, SW480 rereplic inconclusive
FC(F)(F)c1ccc(-c2nnc(-c3ccccn3)c(-c3ccccn3)n2)nc1	none
COC(=O)c1ccc(-c2ccc([C@H]3[C@H]4C=CC[C@@H](C)[C@@H]4C(=O)N3Cc3ccccc3)c(F)c2)cc1	MCF10A rerep inconclusive, SW480 rereplic inconclusive
CCn1c(O)c(C=Nc2ccccc2)n(-c2ccccc2)c1=S	KB-V1 MDR tox inconclusive, KB-3-1 cytotox 5.8µM
O=C(c1ccccc1)c1ccc2cc(O)ccc2c1	KB-V1 MDR tox inconclusive, IL1B secr inh -54.3, KB-3-1 cytotox inconclusive, SW480 rereplic inconclusive
CCC(CC)C(=O)N(C)c1c(C)nc2c(OCc3ccc(C#N)cc3)cccn12	IL1B secr inh -71 (no result: MCF10A rerep, SW480 rereplic)
CC(=O)N(O)CCCCCNC(=O)CCC(=O)N(O)CCCCCNC(=O)CCC(=O)N(O)CCCCCN	KB-V1 MDR tox inconclusive, MCF10A rerep inconclusive, KB-3-1 cytotox 20.6µM!, SW480 rereplic 2.55µM!
O=C(O)CCCCN1C(=O)/C(=C\c2ccc(OCc3ccccc3)c(OCc3ccccc3)c2)SC1=S	IL1B secr inh -93

Source: PubChem (National Center for Advancing Translational Sciences (NCATS))
